Assay [1] concerns RAW-Dual. The experiment in a line: NF-kB SEAP reporter activity, fold change vs agonist alone; cytotoxicity flag (confluency mask): not cytotoxic; higher = enhanced NF-kB activity. The procedure, abridged: (§1)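 Library stock was pin-tooled at 50 nL into 384-well plates of RAW-Dual macrophages (50,000 cells/well, DMEM), followed 1 h later by a PRR agonist, and the cells were kept at 37 °C, 5% CO2. Supernatant collected after 20 hours was read for IRF by QuantiLuc luminescence and for NF-κB by QuantiBlue absorbance at 620 nm. Reporter activity is fold change over agonist-alone wells, and a well counted as cytotoxic when its IncuCyte confluency was below 70% of agonist controls in both mask sets.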

Assay [2] has as its system RAW-Dual. The experiment in a line: NF-kB SEAP reporter activity, fold change vs agonist alone; higher = enhanced NF-kB activity. The procedure, abridged: as §1
The test system of assay [3] is RAW-Dual. As to the kind of experiment: NF-kB SEAP reporter activity, fold change vs agonist alone; cytotoxicity flag (confluency mask): cytotoxic (confluency <70% of control); higher = enhanced NF-kB activity. The method in brief:
as §1

[4] abbreviates: agonist: ODN 1826 (TLR9) 0.5 ug/mL.
Where [5] appears, read: agonist: Pam2CSK4 (TLR2/6) 0.1 ug/mL.
The mark [6] stands for this setting: agonist: Pam3CSK4 (TLR2/1) 0.1 ug/mL.
Setting [7] is: library stock concentration (final ~1000-fold dilution): 10 mM, cytotoxicity flag (confluency mask): not cytotoxic, agonist: MPLA (TLR4) […].
[8] abbreviates: library stock concentration (final ~1000-fold dilution): 10 mM, cytotoxicity flag (confluency mask): not cytotoxic, agonist: Imiquimod (TLR7) […].
Setting [9] is: library stock concentration (final ~1000-fold dilution): 10 mM, cytotoxicity flag (confluency mask): cytotoxic (confluency <70% of control), agonist: MPLA (TLR4) […].
[10] abbreviates: library stock concentration (final ~1000-fold dilution): 10 mM, cytotoxicity flag (confluency mask): cytotoxic (confluency <70% of control), agonist: Imiquimod (TLR7) […].

The full ranking holds about 2,900 compounds; the median of “NF-kB SEAP reporter activity, fold change vs agonist alone” is about 0.99, and the highest 2% start at about 2.6. What follows is part of a selection rich in the highest values, with near analogues and random picks from the rest.

For `CCCCCCCCCC(=O)NC(Cc1c[nH]c2ccccc12)C(=O)NC(CC(N)=O)C(=O)NC(CC(=O)O)C(=O)NC1C(=O)NCC(=O)NC(CCCN)C(=O)NC(CC(=O)O)C(=O)NC(C)C(=O)NC(CC(=O)O)C(=O)NCC(=O)NC(CO)C(=O)NC(C(C)CC(=O)O)C(=O)NC(CC(=O)c2ccccc2N)C(=O)OC1C` (centres undefined) (library stock concentration (final ~1000-fold dilution): 10 mM), the “NF-kB SEAP reporter activity” value in the assay on RAW-Dual [1] (agonist: LPS (TLR4) 0.1 ug/mL) amounted to 1.33; in the assay on RAW-Dual [1] (setting [4]), 1.01; in the assay with RAW-Dual [1] (setting [5]) it was 1.05; in the assay on RAW-Dual [1] (setting [6]) it was 1.19.
The matching figures for `CC(=O)OC(CC=C(C)C)C1=CC(=O)c2c(O)ccc(O)c2C1=O` (centres undefined) (library stock concentration (final ~1000-fold dilution): 2 mM): 0.479, 0.647, 0.257 and 0.408.
For `CC(=O)OC(CC=C(C)C)C1=CC(=O)c2c(O)ccc(O)c2C1=O` (centres undefined), the “NF-kB SEAP reporter activity” value was found to be 0.978 in the assay on RAW-Dual [2] (library stock concentration (final ~1000-fold dilution): 2 mM, cytotoxicity flag (confluency mask): not cytotoxic, agonist: Imiquimod (TLR7) […]) and 0.978 in the assay on RAW-Dual [2] (library stock concentration (final ~1000-fold dilution): 2 mM, cytotoxicity flag (confluency mask): not cytotoxic, agonist: MPLA (TLR4) […]).
For `O=c1cc(-c2ccccc2)oc2c1ccc1ccccc12` (library stock concentration (final ~1000-fold dilution): 10 mM), the “NF-kB SEAP reporter activity” value with RAW-Dual [1] (agonist: LPS (TLR4) 0.1 ug/mL) is 0.691; in the assay on RAW-Dual [1] (setting [4]), 0.933; in the assay on RAW-Dual [1] (setting [5]) it was 0.846; in the assay on RAW-Dual [1] (setting [6]) it was 0.982.
Turning to `O=c1cc(-c2ccccc2)oc2c1ccc1ccccc12`, the “NF-kB SEAP reporter activity” value in the assay with RAW-Dual [2] (setting [7]) was 1.2.
On to `C#CCNC1CCc2ccccc21` (centres undefined) (library stock concentration (final ~1000-fold dilution): 10 mM), for which the “NF-kB SEAP reporter activity” value turned out to be 1.06 in the assay on RAW-Dual [1] (agonist: LPS (TLR4) 0.1 ug/mL), 0.931 with RAW-Dual [1] (setting [4]), 1.04 in the assay with RAW-Dual [1] (setting [5]) and 1.08 with RAW-Dual [1] (setting [6]).
Consider `C#CCNC1CCc2ccccc21` (centres undefined), for which the “NF-kB SEAP reporter activity” value was found to be 0.916 in the assay with RAW-Dual [2] (setting [8]) and 1.14 in the assay on RAW-Dual [2] (setting [7]).
On to `O=C1Nc2ccc(Cl)cc2C(C#CC2CC2)(C(F)(F)F)O1` (centres undefined), for which, in the assay with RAW-Dual [2] (setting [9]), the “NF-kB SEAP reporter activity” value was found to be 0.748.
Take `O=C1Nc2ccc(Cl)cc2C(C#CC2CC2)(C(F)(F)F)O1` (centres undefined) (library stock concentration (final ~1000-fold dilution): 10 mM): the “NF-kB SEAP reporter activity” value with RAW-Dual [3] (agonist: LPS (TLR4) 0.1 ug/mL) worked out at 0.632; with RAW-Dual [3] (setting [4]), 0.547; with RAW-Dual [3] (setting [5]), 0.614; with RAW-Dual [3] (setting [6]), 0.542.
On to `CCCC(NC1CCc2cc(F)cc(F)c2C1)C(=O)Nc1cn(C(C)(C)CNCC(C)(C)C)cn1` (centres undefined) (library stock concentration (final ~1000-fold dilution): 10 mM), for which the “NF-kB SEAP reporter activity” value with RAW-Dual [1] (agonist: LPS (TLR4) 0.1 ug/mL) worked out at 0.636; in the assay on RAW-Dual [1] (setting [4]), 0.316; in the assay on RAW-Dual [1] (setting [5]), 0.723; in the assay on RAW-Dual [1] (setting [6]), 0.298.
As for `CCCC(NC1CCc2cc(F)cc(F)c2C1)C(=O)Nc1cn(C(C)(C)CNCC(C)(C)C)cn1` (centres undefined), the “NF-kB SEAP reporter activity” value with RAW-Dual [2] (setting [8]) is 0.373; in the assay on RAW-Dual [2] (setting [7]), 0.669.
For `CC(=O)NC(CC(C)C)C(=O)NC(CC(C)C)C(=O)NC(C=O)CCCNC(=N)N` (centres undefined) the same measures were 0.983 and 1.09.
`CC(=O)NC(CC(C)C)C(=O)NC(CC(C)C)C(=O)NC(C=O)CCCNC(=N)N` (centres undefined) (library stock concentration (final ~1000-fold dilution): 10 mM): the “NF-kB SEAP reporter activity” value with RAW-Dual [1] (agonist: LPS (TLR4) 0.1 ug/mL) was 1.01; in the assay with RAW-Dual [1] (setting [4]), 1.02; in the assay with RAW-Dual [1] (setting [5]), 1.08; in the assay with RAW-Dual [1] (setting [6]), 1.15.
As for `CN1C2=C3N=c4ccccc4=C3CCN2C(=O)c2ccccc21`, the “NF-kB SEAP reporter activity” value in the assay on RAW-Dual [2] (setting [8]) turned out to be 1.62; in the assay on RAW-Dual [2] (setting [7]) it was 1.83.
Consider `CN1C2=C3N=c4ccccc4=C3CCN2C(=O)c2ccccc21` (library stock concentration (final ~1000-fold dilution): 10 mM), for which the “NF-kB SEAP reporter activity” value with RAW-Dual [1] (agonist: LPS (TLR4) 0.1 ug/mL) is 1.05; in the assay with RAW-Dual [1] (setting [4]) it was 0.339; in the assay with RAW-Dual [1] (setting [5]), 0.824; with RAW-Dual [1] (setting [6]), 1.1.
Take `Cc1cc2c(C(N)=O)cccc2n1-c1nc2c(c(NCc3ccccc3)n1)COCC2`: the “NF-kB SEAP reporter activity” value in the assay with RAW-Dual [2] (setting [10]) was found to be 0.297; in the assay on RAW-Dual [2] (setting [9]), 0.302.
Turning to `Cc1cc2c(C(N)=O)cccc2n1-c1nc2c(c(NCc3ccccc3)n1)COCC2` (library stock concentration (final ~1000-fold dilution): 10 mM), the “NF-kB SEAP reporter activity” value in the assay on RAW-Dual [3] (agonist: LPS (TLR4) 0.1 ug/mL) was determined as 0.298; in the assay on RAW-Dual [3] (setting [4]), 0.325; in the assay on RAW-Dual [3] (setting [5]), 0.0795; in the assay on RAW-Dual [3] (setting [6]), 0.159.
On to `CC(C)=CCC[C@](C)(O)[C@H]1CC[C@]2(C)[C@@H]3CCC4C(C)(C)[C@@H](O)CC[C@]4(C)[C@H]3C[C@@H](O)[C@@]12C` (some centres undefined), for which the entries for the “NF-kB SEAP reporter activity” value with RAW-Dual [2] (setting [8]) and in the assay with RAW-Dual [2] (setting [7]) were 0.934 and 1.14, respectively.
In the case of `CC(C)=CCC[C@](C)(O)[C@H]1CC[C@]2(C)[C@@H]3CCC4C(C)(C)[C@@H](O)CC[C@]4(C)[C@H]3C[C@@H](O)[C@@]12C` (some centres undefined) (library stock concentration (final ~1000-fold dilution): 10 mM), the “NF-kB SEAP reporter activity” value is 1.41 in the assay on RAW-Dual [1] (agonist: LPS (TLR4) 0.1 ug/mL), 0.693 in the assay with RAW-Dual [1] (setting [4]), 0.848 in the assay with RAW-Dual [1] (setting [5]) and 0.882 in the assay on RAW-Dual [1] (setting [6]).
For `O=c1cc(-c2ccc(O)cc2)oc2c(C3OCC(O)C(O)C3O)c(O)c(C3OC(CO)C(O)C(O)C3O)c(O)c12` (centres undefined), the figures for the “NF-kB SEAP reporter activity” value in the assay on RAW-Dual [2] (setting [8]) and in the assay with RAW-Dual [2] (setting [7]) were 1.02 and 1.05, respectively.
For the molecule `O=c1cc(-c2ccc(O)cc2)oc2c(C3OCC(O)C(O)C3O)c(O)c(C3OC(CO)C(O)C(O)C3O)c(O)c12` (centres undefined) (library stock concentration (final ~1000-fold dilution): 10 mM), the “NF-kB SEAP reporter activity” value in the assay with RAW-Dual [1] (agonist: LPS (TLR4) 0.1 ug/mL) worked out at 1.45; with RAW-Dual [1] (setting [4]), 1.03; in the assay on RAW-Dual [1] (setting [5]), 1.08; in the assay with RAW-Dual [1] (setting [6]), 1.08.
As to `CCn1cc(-c2cccc(C(F)(F)F)c2)c2sc(C(=N)NC3CCS(=O)(=O)CC3)cc2c1=O`, the “NF-kB SEAP reporter activity” value in the assay with RAW-Dual [2] (setting [10]) was found to be 1.33; in the assay on RAW-Dual [2] (setting [9]), 2.16.
As to `CCn1cc(-c2cccc(C(F)(F)F)c2)c2sc(C(=N)NC3CCS(=O)(=O)CC3)cc2c1=O` (library stock concentration (final ~1000-fold dilution): 10 mM), the “NF-kB SEAP reporter activity” value in the assay on RAW-Dual [3] (agonist: LPS (TLR4) 0.1 ug/mL) turned out to be 3.13; in the assay with RAW-Dual [3] (setting [4]), 0.721; in the assay with RAW-Dual [3] (setting [5]), 1.15; with RAW-Dual [3] (setting [6]), 1.12.
Take `CCCNC(=O)C1OC1C(=O)NC(C(=O)N1CCCC1C(=O)OC)C(C)CC` (centres undefined) (library stock concentration (final ~1000-fold dilution): 10 mM): the “NF-kB SEAP reporter activity” value came to 1.06 in the assay with RAW-Dual [1] (agonist: LPS (TLR4) 0.1 ug/mL), 0.881 in the assay on RAW-Dual [1] (setting [4]), 0.854 in the assay on RAW-Dual [1] (setting [5]) and 0.799 in the assay on RAW-Dual [1] (setting [6]).
Turning to `CCCNC(=O)C1OC1C(=O)NC(C(=O)N1CCCC1C(=O)OC)C(C)CC` (centres undefined), the “NF-kB SEAP reporter activity” value is 0.821 with RAW-Dual [2] (setting [8]) and 1.04 in the assay with RAW-Dual [2] (setting [7]).

The values above are taken from the supplement of paper PMC10037445.
